Records with an inconclusive call do not appear. Activity calls are given as the source filed them. Unless noted, the call rests on the fitted dose curve.
Columns and labels:
[1] = Nuclear factor erythroid 2-related factor 2/antioxidant responsive element (Nrf2/ARE) small molecule agonists: qHTS cell viability counter screen in human keratinocytes (AID 1919968; active means well fitted curve in the direction sought with a large enough effect in the repeat runs; an effect the other way counts as inactive or inconclusive; further: nearly all actives have a fitted effect of over 55% in size)
Outline: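 KeratinoSens cells (HaCaT keratinocytes stably carrying an ARE-luciferase reporter) were seeded at 1,500 cells/well and rested 5 h at 37 C/5% CO2. They were then exposed to compounds in DMSO for 23 h. Viability was read by CellTiter-Fluor fluorescence after 1 h.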

[2] = Nuclear factor erythroid 2-related factor 2/antioxidant responsive element (Nrf2/ARE) small molecule agonists: luciferase reporter gene qHTS assay in human keratinocytes (AID 1919969); further: nearly all actives have a fitted effect of over 35% in size
[3] = target: Gonadotropin-releasing hormone receptor (Homo sapiens) (UniProt P30968); assay: Human gonadotropin-releasing hormone receptor (GnRHR) small molecule agonists, calcium flux assay in GnRHR-HEK293 cells (AID 1920063); further: nearly all actives have a fitted effect of over 35% in size
Sequence of Gonadotropin-releasing hormone receptor (Homo sapiens) (P30968 whole entry, looked up): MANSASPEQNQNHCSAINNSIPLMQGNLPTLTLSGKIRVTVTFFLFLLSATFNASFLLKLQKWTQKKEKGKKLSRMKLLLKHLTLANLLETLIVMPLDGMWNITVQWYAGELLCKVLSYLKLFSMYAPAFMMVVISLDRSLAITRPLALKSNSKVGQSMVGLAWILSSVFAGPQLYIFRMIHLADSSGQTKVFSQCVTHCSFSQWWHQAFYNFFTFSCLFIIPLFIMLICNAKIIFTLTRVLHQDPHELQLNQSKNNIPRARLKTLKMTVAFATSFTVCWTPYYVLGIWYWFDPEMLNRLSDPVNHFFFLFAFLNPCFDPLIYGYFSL
Outline: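 HEK293 cells stably expressing human GnRHR were plated 18 h at 37 °C, loaded with calcium dye 1 h at 37 °C, then given compound in agonist mode; fluorescence (Ex/Em 480/540) read kinetically for 3 min at 1 s intervals.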

[4] = target: KiSS-1 receptor (Homo sapiens) (UniProt Q969F8); assay: Human kisspeptin (KISS1R) small molecule agonists, calcium flux assay in KISS1R-HEK293 cells (AID 1920064; active means well fitted curve in the direction sought with a large enough effect in the repeat runs; an effect the other way counts as inactive or inconclusive)
Sequence of KiSS-1 receptor (Homo sapiens) (Q969F8 whole entry, looked up): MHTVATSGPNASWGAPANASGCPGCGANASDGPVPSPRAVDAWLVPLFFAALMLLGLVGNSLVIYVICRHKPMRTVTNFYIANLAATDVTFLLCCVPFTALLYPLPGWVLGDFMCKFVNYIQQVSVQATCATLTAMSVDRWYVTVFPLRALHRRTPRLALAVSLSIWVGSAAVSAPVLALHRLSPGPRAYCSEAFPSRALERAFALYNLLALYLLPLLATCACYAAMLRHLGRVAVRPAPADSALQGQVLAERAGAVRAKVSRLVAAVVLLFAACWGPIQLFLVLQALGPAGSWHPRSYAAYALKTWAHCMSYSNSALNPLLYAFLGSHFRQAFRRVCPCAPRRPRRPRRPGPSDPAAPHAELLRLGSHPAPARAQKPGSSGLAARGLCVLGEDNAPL
Outline: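 HEK293 cells stably expressing human KISS1R were plated 18 h at 37 °C, loaded with calcium dye for 1 h at 37 °C, then given compound by pin tool. Fluorescence (Ex/Em 480/540) was read kinetically for 3 min.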

[5] = G protein-coupled receptor (GPCR) small molecule agonists, calcium flux assay: HEK293 wild type cell line counter screen (AID 1920065)
Outline: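 Cells were plated and cultured 18 h at 37 C/5% CO2, then loaded with calcium dye for 1 h at 37 C. Compounds in DMSO were pin-transferred in agonist mode, and fluorescence (Ex/Em 480/540) was read kinetically for 3 min at 1 s intervals.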

[6] = p53 small molecule agonists, cell-based qHTS assay with rat liver microsomes (AID 1963578)
Outline: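 Read-out is beta-lactamase reporter fluorescence (LiveBLAzer, 2 h, room temperature, dark) in p53RE-bla cells treated 16 h at 37 C with compound, rat liver microsomes and NADPH, both 0.5 mg/mL final.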

[7] = p53 small molecule agonists, cell-based qHTS assay with human liver microsomes: qHTS cell viability counter screen (AID 1963579); further: nearly all actives have a fitted effect of over 45% in size
Outline: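 Cells carrying the p53 response-element beta-lactamase reporter are treated for 16 h at 37 C with test compounds in the presence of human liver microsomes and NADPH (both 0.5 mg/mL final); ATP-based CellTiter-Glo luminescence then reports viability.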

[8] = p53 small molecule agonists, cell-based qHTS assay with rat liver microsomes: qHTS cell viability counter screen (AID 1963580); further: nearly all actives have a fitted effect of over 45% in size
Outline: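 Viability is assessed in parallel with the p53 reporter read: HCT-116 p53RE-bla cells receive compounds plus rat microsomes and NADPH (0.5 mg/mL final apiece), incubate 16 h at 37 C, and then CellTiter-Glo luminescence is recorded.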

[9] = p53 small molecule agonists, cell-based qHTS assay: qHTS cell viability counter screen (AID 1963581); further: nearly all actives have a fitted effect of over 45% in size
Outline: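 p53RE-bla HCT-116 cells were exposed to compounds for 16 h at 37 C; after the beta-lactamase FRET read in the same wells, CellTiter-Glo was added and luminescence (intracellular ATP) read after 30 min at room temperature.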

[10] = p53 small molecule agonists, cell-based qHTS assay (AID 1963582; active means well fitted activation curve with a large enough effect in the signal ratio in the repeat runs, not every such curve was filed as active; the % refers to the signal ratio)
Outline: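 p53RE-bla beta-lactamase reporter cells rested 5 h at 37 C/5% CO2, then received compounds in DMSO by pin transfer and were incubated 16 h at 37 C. LiveBLAzer B/G FRET substrate was loaded for 2 h at room temperature before fluorescence reading.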

[11] = target: 5-hydroxytryptamine receptor 2A (Homo sapiens) (UniProt P28223); assay: 5-hydroxytryptamine receptor 2A (HTR2A) small molecule antagonists, cell-based qHTS assay (AID 1963586); further: nearly all actives have a fitted effect of over 45% in size
Sequence of 5-hydroxytryptamine receptor 2A (Homo sapiens) (P28223 whole entry, looked up): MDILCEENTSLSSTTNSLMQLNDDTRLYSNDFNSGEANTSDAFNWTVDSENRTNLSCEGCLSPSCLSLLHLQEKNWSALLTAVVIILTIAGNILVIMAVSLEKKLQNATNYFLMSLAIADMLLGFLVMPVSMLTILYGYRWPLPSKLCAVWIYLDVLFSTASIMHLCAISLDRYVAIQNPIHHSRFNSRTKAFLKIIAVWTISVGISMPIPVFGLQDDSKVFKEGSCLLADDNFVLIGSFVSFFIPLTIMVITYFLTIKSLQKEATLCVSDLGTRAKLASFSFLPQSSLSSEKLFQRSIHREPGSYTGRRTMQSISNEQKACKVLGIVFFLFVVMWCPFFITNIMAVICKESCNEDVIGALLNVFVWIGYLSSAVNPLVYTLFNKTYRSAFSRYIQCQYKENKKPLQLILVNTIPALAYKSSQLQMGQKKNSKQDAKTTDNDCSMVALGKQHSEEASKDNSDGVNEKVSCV
Outline: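 Antagonist-mode intracellular calcium assay: DOI (4 nM) added after 5 min compound pre-incubation at room temperature to dye-loaded HTR2A-CHO cells. Fluorescence followed for 3 min, sampled every second.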

[12] = target: 5-hydroxytryptamine receptor 2A (Homo sapiens) (UniProt P28223); assay: 5-hydroxytryptamine receptor 2A (HTR2A) small molecule agonists, cell-based qHTS assay (AID 1963587); further: nearly all actives have a fitted effect of over 30% in size
Outline: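 CHO cells stably expressing human HTR2A, plated 18 h, loaded with calcium dye 1 h at 37 C. Agonist mode: compounds added and intracellular calcium fluorescence recorded kinetically for 2 min at 1 sec intervals.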

[13] = target: Muscarinic acetylcholine receptor M1 (Homo sapiens) (UniProt P11229); assay: Cholinergic receptor muscarinic 1 (CHRM1) small molecule antagonists, cell-based qHTS assay (AID 1963588); further: nearly all actives have a fitted effect of over 40% in size
Sequence of Muscarinic acetylcholine receptor M1 (Homo sapiens) (P11229 whole entry, looked up): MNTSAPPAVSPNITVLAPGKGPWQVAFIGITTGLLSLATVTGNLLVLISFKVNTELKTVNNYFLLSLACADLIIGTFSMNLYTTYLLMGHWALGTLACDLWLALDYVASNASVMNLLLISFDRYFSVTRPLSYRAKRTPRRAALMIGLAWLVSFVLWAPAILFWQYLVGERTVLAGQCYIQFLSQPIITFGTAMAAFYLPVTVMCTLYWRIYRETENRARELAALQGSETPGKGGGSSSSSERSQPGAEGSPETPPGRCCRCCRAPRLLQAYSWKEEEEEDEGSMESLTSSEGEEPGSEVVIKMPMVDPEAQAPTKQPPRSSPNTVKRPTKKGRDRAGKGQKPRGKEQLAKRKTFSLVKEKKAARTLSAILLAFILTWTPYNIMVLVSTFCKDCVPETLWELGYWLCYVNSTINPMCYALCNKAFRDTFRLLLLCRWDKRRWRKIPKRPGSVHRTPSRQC
Outline: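 CHRM1-CHO calcium-flux assay, antagonist mode. Cells were seeded 18 h, dye-loaded 1 h at 37 C and given compound for 5 min at RT, then acetylcholine was added at 50nM. FDSS fluorescence was read 3 min; 15 concentrations, three runs.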

[14] = target: Muscarinic acetylcholine receptor M1 (Homo sapiens) (UniProt P11229); assay: Cholinergic receptor muscarinic 1 (CHRM1) small molecule agonists, cell-based qHTS assay (AID 1963589); further: nearly all actives have a fitted effect of over 35% in size
Outline: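 CHO cells stably expressing human CHRM1, seeded 18 h at 37 C/5% CO2, dye-loaded 1 h at 37 C, then given compound in agonist mode; intracellular calcium fluorescence read kinetically at 1 s intervals. Fifteen concentrations, three independent runs.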

[15] = cAMP Responsive Elements (CRE) small molecule agonists, cell-based qHTS assay (AID 1963590)
Outline: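 CRE-bla HEK 293T cells in DMEM with 10% dialyzed FBS, NEAA, pyruvate and 25 mM HEPES were plated 18 h at 37 C/5% CO2, then exposed to compounds in DMSO for 3 h before LiveBLAzer B/G FRET substrate addition.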

[16] = cAMP Responsive Elements (CRE) small molecule antagonists, cell-based qHTS assay (AID 1963591; active means well fitted inhibition curve with a large enough effect in the signal ratio in the repeat runs, not every such curve was filed as active; the % refers to the signal ratio)
Outline: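 CRE-bla HEK293T cells were plated 18 h at 37 °C/5% CO2, pinned with compound in DMSO, then stimulated with NKH477 at 0.25 uM final for 3 h. LiveBLAzer B/G FRET substrate was added and plates incubated 2 h at room temperature.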

[17] = target: Beta-2 adrenergic receptor (Homo sapiens) (UniProt P07550); assay: Adrenergic beta2 receptor (ADRB2) small molecule agonists, cell-based qHTS assay (AID 1963593);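 further: CHO cells stably overexpressing human ADRB2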
Sequence of Beta-2 adrenergic receptor (Homo sapiens) (P07550 whole entry, looked up): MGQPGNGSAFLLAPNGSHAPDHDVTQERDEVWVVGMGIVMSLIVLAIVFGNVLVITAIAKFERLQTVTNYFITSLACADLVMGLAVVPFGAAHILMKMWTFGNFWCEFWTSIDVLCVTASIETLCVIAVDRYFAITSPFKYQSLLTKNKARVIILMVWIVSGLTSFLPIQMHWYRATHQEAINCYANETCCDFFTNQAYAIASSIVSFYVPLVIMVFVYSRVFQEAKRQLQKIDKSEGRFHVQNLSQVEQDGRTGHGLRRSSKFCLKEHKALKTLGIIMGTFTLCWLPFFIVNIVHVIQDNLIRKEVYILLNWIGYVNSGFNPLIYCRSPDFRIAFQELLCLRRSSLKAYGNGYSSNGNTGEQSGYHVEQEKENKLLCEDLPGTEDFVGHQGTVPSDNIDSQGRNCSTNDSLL
Outline: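 CHO cells stably over-expressing ADRB2 were plated overnight at 37C, then dosed with compounds plus a stimulation mix containing 100uM IBMX and 25uM Ro-20-1724 for 0.5hr at room temperature. cAMP was measured by HTRF competition, 1hr.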

[18] = target: D(2) dopamine receptor (Homo sapiens) (UniProt P14416); assay: Dopamine D2 receptor (DRD2) small molecule agonists, cell-based qHTS assay (AID 1963594); further: nearly all actives have a fitted effect of over 35% in size
Sequence of D(2) dopamine receptor (Homo sapiens) (P14416 whole entry, looked up): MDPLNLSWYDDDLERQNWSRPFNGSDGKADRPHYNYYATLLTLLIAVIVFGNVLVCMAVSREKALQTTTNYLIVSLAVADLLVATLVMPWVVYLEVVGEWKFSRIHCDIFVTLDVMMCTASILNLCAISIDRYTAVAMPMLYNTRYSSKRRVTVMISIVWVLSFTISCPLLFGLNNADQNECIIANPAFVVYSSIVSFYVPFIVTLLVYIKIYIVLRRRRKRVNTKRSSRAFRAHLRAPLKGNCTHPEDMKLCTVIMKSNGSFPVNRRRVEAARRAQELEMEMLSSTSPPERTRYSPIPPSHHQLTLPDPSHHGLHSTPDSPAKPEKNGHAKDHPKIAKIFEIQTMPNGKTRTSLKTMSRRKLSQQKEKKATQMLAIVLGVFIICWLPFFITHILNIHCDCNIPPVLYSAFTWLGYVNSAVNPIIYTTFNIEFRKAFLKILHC
Outline: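 HEK293 cells stably expressing human DRD2, pre-treated with PDE inhibitor Ro20-1724 (0.1 mM final) and compound 10 min at room temperature, then stimulated with NKH477 (200nM […]) for 30 min. cAMP read by HTRF (665/620 nm).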

[19] = target: D(2) dopamine receptor (Homo sapiens) (UniProt P14416); assay: Dopamine D2 receptor (DRD2) small molecule antagonists, cell-based qHTS assay (AID 1963595; active means well fitted inhibition curve with a large enough effect in the signal ratio in the repeat runs, with a control signal flat; the % refers to the signal ratio)
Outline: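 Antagonism was scored as restored cAMP in HEK293-DRD2 cells. These cells were stimulated with 200 nM NKH477 and 12 nM quinpirole for 30 min at room temperature, in the presence of 0.1 mM Ro20-1724.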

[20] = target: Beta-2 adrenergic receptor (Homo sapiens) (UniProt P07550); assay: Adrenergic beta2 receptor (ADRB2) small molecule antagonists, cell-based qHTS assay (AID 1963592); further: series mostly up to about 92 µM; nearly all actives have a fitted effect of over 50% in size
Outline: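 Cells (CHO, stable ADRB2 overexpression) incubated 18-20hr at 37C; compounds added from DMSO; agonist mix (1nM isoproterenol, 100uM IBMX, 25uM Ro-20-1724) added; 0.5hr RT; d2-cAMP and anti-cAMP-cryptate added; 1hr RT; 665/615 nm read.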

Measured: Potency

OC/C=C/CO
not listed: [20]
inactive: all other assays above

COc1cccc(OC)c1
not listed: [19]
inactive: all other assays above

O=C(O)C1CCC(C(=O)O)CC1 (stereo unspecified)
inactive: all assays above

CCCCc1ccc(Cl)cc1
not listed: [17]
inactive: all other assays above

CNC(=O)c1c(I)c(NC(C)=O)c(I)c(C(=O)O)c1I
inactive: all assays above

NCCCN1CCN(CCCN)CC1
not listed: [6] | [7] | [15] | [17] | [19]
inactive: all other assays above

Cc1onc(-c2ccccc2)c1C(=O)Cl
not listed: [13]
inactive: all other assays above
